Measurements taken from the supplement of paper PMC4709259.
Structures can show the parent of a compound that is named as a salt. ± gives the standard deviation.

System: Jurkat
Experiment: mean cell size (FSC-A) relative to DMSO control (fraction of control); higher = larger cells
Conditions: 48 h
Summary of the method: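 Jurkat cells at 600 cells/µl were incubated for 1 h and then treated for 48h with the Enzo Screen-Well FDA Approved Drug Library v2.0 at 25µM, with DMSO at 0.9% (v/v) final. Compounds that reduced counts below 20% of controls were retested in 10-fold dilutions down to 25nM. Cell count and mean cell size, taken as forward scatter area, were measured by flow cytometry relative to solvent-only controls. Each plate carried 6-12 controls, and values are means of 3 biological replicates.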

`Cc1ccc(/C(=C\CN2CCCC2)c2cccc(/C=C/C(=O)O)n2)cc1` [Acrivastine] (concentration: 5 µM) and `Cc1ccc(S(=O)(=O)NC(=O)NN2CCCCCC2)cc1` [Tolazamide] (concentration: 25 µM) are within error of each other in mean cell size: 1.06 ± 0.052 for the first, 1.03 ± 0.053 for the second.

`Cc1oncc1C(=O)Nc1ccc(C(F)(F)F)cc1` [Leflunomide] (concentration: 25 µM) and `O=C(O)c1cc(-c2ccc(F)cc2F)ccc1O` [Diflunisal] (concentration: 25 µM) are within error of each other in mean cell size: 1.07 ± 0.025 for the first, 0.989 ± 0.061 for the second.

`C[C@H]1C[C@H]2[C@@H]3CCC4=CC(=O)C=C[C@]4(C)[C@@]3(F)[C@@H](O)C[C@]2(C)[C@@]1(O)C(=O)CO` [Betamethasone] (concentration: 25 µM) and `CCC(=O)O[C@]1(C(=O)CCl)[C@@H](C)C[C@H]2[C@@H]3CCC4=CC(=O)C=C[C@]4(C)[C@@]3(F)[C@@H](O)C[C@@]21C` [Clobetasol Propionate] (concentration: 25 µM) are within error of each other in mean cell size: 0.914 ± 0.018 for the first, 0.898 ± 0.015 for the second.

`CC(C(=O)O)c1ccc(-c2ccccc2)c(F)c1` (centres undefined) [Flurbiprofen] (concentration: 25 µM) and `CC(C)n1c(/C=C/[C@H](O)C[C@H](O)CC(=O)O)c(-c2ccc(F)cc2)c2ccccc21` [Fluvastatin·Na] (concentration: 25 µM) are within error of each other in mean cell size: 0.974 ± 0.032 for the first, 0.972 ± 0.059 for the second.

Going from `CC(C)C[C@H](NC(=O)[C@@H](Cc1c[nH]c2ccccc12)NC(=O)[C@H](Cc1ccc(O)cc1)NC(=O)[C@H](CO)NC(=O)[C@H](Cc1c[nH]c2ccccc12)NC(=O)[C@H](Cc1cnc[nH]1)NC(=O)[C@@H]1CCC(=O)N1)C(=O)N[C@@H](CCCN=C(N)N)C(=O)N1CCC[C@H]1C(=O)NCC(N)=O` [Triptorelin Acetate] (concentration: 25 µM) to `CC1CNc2c(cccc2S(=O)(=O)N[C@@H](CCCNC(=N)N)C(=O)N2CC[C@@H](C)C[C@@H]2C(=O)O)C1` (some centres undefined) [Argatroban] (concentration: 25 µM), the mean cell size falls from 0.997 ± 0.014 to 0.938 ± 0.025.

`Cc1nnc(SCC2=C(C(=O)O)N3C(=O)[C@@H](NC(=O)Cn4cnnn4)[C@H]3SC2)s1` [Cefazolin·Na] (concentration: 25 µM) and `CO/N=C(\C(=O)N[C@@H]1C(=O)N2C(C(=O)O)=C(COC(C)=O)CS[C@H]12)c1csc(N)n1` [Cefotaxime Acid] (concentration: 25 µM) are within error of each other in mean cell size: 0.964 ± 0.048 for the first, 0.944 ± 0.025 for the second.

`Nc1cc(-c2ccncc2)c[nH]c1=O` [Amrinone] (concentration: 25 µM) and `NNC(=O)c1ccncc1` [Isoniazid] (concentration: 25 µM) are within error of each other in mean cell size: 0.965 ± 0.031 for the first, 0.969 ± 0.022 for the second.

`CC#C[C@]1(O)CC[C@H]2[C@@H]3CCC4=CC(=O)CCC4=C3[C@@H](c3ccc(N(C)C)cc3)C[C@@]21C` [Mifepristone] (concentration: 25 µM) and `C#C[C@]1(O)CC[C@H]2[C@@H]3CCC4=CC(=O)CC[C@@H]4[C@H]3CC[C@@]21CC` [Levonorgestrel] (concentration: 25 µM) are within error of each other in mean cell size: 0.903 ± 0.021 for the first, 0.941 ± 0.032 for the second.

Going from `CC(=O)NC[C@H]1CN(c2ccc(N3CCOCC3)c(F)c2)C(=O)O1` [Linezolid] (concentration: 25 µM) to `COc1cc2nc(N3CCN(C(=O)C4COc5ccccc5O4)CC3)nc(N)c2cc1OC` (centres undefined) [Doxazosin Mesylate] (concentration: 2.5 µM), the mean cell size rises from 0.942 ± 0.018 to 1.01 ± 0.011.

`Nc1nc2c(ncn2COCCO)c(=O)[nH]1` [Acyclovir (Acycloguanosine) Zovirax] (concentration: 25 µM) and `Nc1nnc(-c2cccc(Cl)c2Cl)c(N)n1` [Lamotrigine] (concentration: 25 µM) are within error of each other in mean cell size: 0.977 ± 0.028 for the first, 1.01 ± 0.028 for the second.

Going from `CO[C@@]1(NC(=O)C2SC(=C(C(N)=O)C(=O)O)S2)C(=O)N2C(C(=O)O)=C(CSc3nnnn3C)CS[C@@H]21` (some centres undefined) [Cefotetan Disodium] (concentration: 25 µM) to `C[C@H]1c2cccc(O)c2C(O)=C2C(=O)[C@]3(O)C(O)=C(C(N)=O)C(=O)[C@@H](N(C)C)[C@@H]3[C@@H](O)[C@@H]21` [Doxycycline Monohydrate] (concentration: 25 µM), the mean cell size falls from 0.951 ± 0.017 to 0.861 ± 0.021.

Going from `CC(C[N+](C)(C)C)OC(N)=O` (centres undefined) [Bethanechol Chloride] (concentration: 25 µM) to `CC(c1cc2ccccc2s1)N(O)C(N)=O` (centres undefined) [Zileuton] (concentration: 25 µM), the mean cell size rises from 0.926 ± 0.034 to 1 ± 0.038.

`CCC1(c2ccccc2)C(=O)NCNC1=O` [Primidone] (concentration: 25 µM) and `CN1CCN2c3ncccc3Cc3ccccc3C2C1` (centres undefined) [Mirtazapine] (concentration: 25 µM) are within error of each other in mean cell size: 1 ± 0.021 for the first, 0.958 ± 0.033 for the second.

`Clc1ccc(COC(Cn2ccnc2)c2ccc(Cl)cc2Cl)c(Cl)c1` (centres undefined) [Miconazole] (concentration: 25 µM) and `Clc1ccc(COC(Cn2ccnc2)c2ccc(Cl)cc2Cl)cc1` (centres undefined) [Econazole Nitrate] (concentration: 25 µM) are within error of each other in mean cell size: 0.976 ± 0.04 for the first, 0.959 ± 0.03 for the second.

First: COc1cccc2c1C(=O)c1c(O)c3c(c(O)c1C2=O)C[C@@](O)(C(C)=O)C[C@@H]3O[C@H]1C[C@H](N)[C@H](O)[C@H](C)O1 [Daunorubicin·HCl] (concentration: 25 nM)
Second: C[C@]12C=CC(=O)C=C1CC[C@@H]1[C@@H]2[C@@H](O)C[C@@]2(C)[C@H]1CC[C@]2(O)C(=O)CO [Prednisolone] (concentration: 25 µM)
The mean cell size of the first is higher: 1.04 ± 0.037 for the first, 0.979 ± 0.017 for the second.

Compared with `CC(C)(C)NC[C@H](O)c1ccc(O)c(CO)c1` [Levalbuterol·HCl] (concentration: 25 µM), `CN(C)CC(c1ccc(O)cc1)C1(O)CCCCC1` (centres undefined) [Desvenlafaxine Succinate Hydrate] (concentration: 25 µM) is higher in mean cell size: 0.929 ± 0.03 for the first, 0.993 ± 0.027 for the second.

`CN(C)CCC=C1c2ccccc2COc2ccccc21` [Doxepin·HCl] (concentration: 25 µM) and `NC1=NCC2c3ccccc3Cc3ccccc3N12` (centres undefined) [Epinastine·HCl] (concentration: 25 µM) are within error of each other in mean cell size: 0.978 ± 0.049 for the first, 0.951 ± 0.014 for the second.

`Clc1ccc2nsnc2c1NC1=NCCN1` [Tizanidine·HCl] (concentration: 25 µM) and `Cc1cccc(Nc2ccncc2S(=O)(=O)NC(=O)NC(C)C)c1` [Torsemide] (concentration: 25 µM) are the same in mean cell size: 1.01 ± 0.014 for the first, 1.01 ± 0.052 for the second.

`CCN(CC)C(=O)/C(C#N)=C/c1cc(O)c(O)c([N+](=O)[O-])c1` [Entacapone] (concentration: 25 µM) and `CCC[C@H](N[C@@H](C)C(=O)N1[C@H](C(=O)O)C[C@@H]2CCCC[C@@H]21)C(=O)OCC` [Perindopril Erbumine] (concentration: 25 µM) are within error of each other in mean cell size: 1.06 ± 0.055 for the first, 0.995 ± 0.051 for the second.

Compound `CC(=O)NO` [Acetohydroxamic Acid] (concentration: 25 µM) has a mean cell size of 1.02 ± 0.059.
